Measurements as given in PubChem BioAssay AID2240 (Broad Institute, 2010).
In all, about 37,000 compounds went through this assay and about 100 (0.27%) were called active. No stated cut-off is given here; in the data, active means inhibition above about 85%; inconclusive means no clear call, values can overlap the other calls; inactive means below about 68%. This excerpt belongs to a sample that is enriched for actives.

Assay: inhibitors of MITF, primary screen, MITF inhibitor project, cell-based, luminescence (AID 2240);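 further: human melanocyte line stably carrying TRPM1 promoter luciferase reporter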
Conditions: TRPM1 promoter luciferase, 24 h, stronger effect = higher value, concentration not given here

Q: With C[C@@H]1CN([C@@H](C)CO)C(=O)c2cc(NC(=O)CCCN(C)C)ccc2O[C@@H]1CN(C)Cc1ccncc1 as the molecule, how does the inhibition read?
A: Its inhibition is 4.25% (inactive).

Q: For O=C(CSc1nnc(-c2ccc(Br)cc2)o1)Nc1ccc2ccccc2c1, which inhibition is on record?
A: Its inhibition is -4.41% (inactive).

Q: For C/C=C(/C)C(=O)O[C@H]1CC(C)(C)C[C@H]2C3=CCC4[C@@]5(C)CC[C@H](O[C@@H]6O[C@H](C(=O)O)[C@@H](O[C@@H]7O[C@H](CO)[C@H](O)[C@H](O)[C@H]7O[C@@H]7O[C@H](CO)[C@@H](O)[C@H](O)[C@H]7O)[C@H](O)[C@H]6O[C@@H]6O[C@@H](C)[C@H](O)[C@@H](O)[C@H]6O)C(C)(C)C5CC[C@@]4(C)[C@]3(C)[C@@H](OC(C)=O)[C@@H](O)[C@@]12COC(C)=O (stereo partly drawn), which inhibition is on record?
A: Its inhibition is 50.5% (inactive).

Q: With Cc1cc([N+](=O)[O-])nn1CC(=O)NC(C)C as the molecule, how does the inhibition read?
A: The inhibition was 8.94% (inactive).

Q: For COc1ccc(NC(=O)Nc2cccc3c2O[C@@H](CN(C)S(=O)(=O)c2cn(C)cn2)[C@H](C)CN([C@@H](C)CO)C3=O)cc1, which inhibition is on record?
A: The inhibition was -11.4% (inactive).

Q: Which inhibition does the source give for O=S(=O)(c1ccccc1)c1nc(-c2ccccc2F)oc1NCc1cccnc1 here?
A: Its inhibition is -15.8% (inactive).

Q: For CCN(c1ccccc1)S(=O)(=O)c1ccc(C)cc1, which inhibition is on record?
A: The inhibition was 12.9% (inactive).

Q: With O=C(NCCCn1ccnc1)c1cc2c(s1)CCCC2 as the molecule, how does the inhibition read?
A: The inhibition was 1.51% (inactive).

Q: For Oc1ccc(CN2CCCC2)c2cccnc12, which inhibition is on record?
A: Its inhibition is 40.6% (inactive).

Q: Which inhibition does the source give for O=C(CSc1nnc2n1CCCN2)c1ccccc1 here?
A: Its inhibition is -27.2% (inactive).

Q: With CN(C)c1ccc(NC(=O)CN(C)S(=O)(=O)c2ccc(Br)cc2)cc1 as the molecule, how does the inhibition read?
A: Its inhibition is -8.87% (inactive).

Q: Which inhibition does the source give for Cc1ccc(C)c(NC(=O)CSc2nc(C)nc3sc(C)c(C)c23)c1 here?
A: The inhibition was 3.61% (inactive).

Q: With C[C@@H]1CN([C@H](C)CO)C(=O)c2cc(NC(=O)Nc3ccccc3)ccc2O[C@@H]1CN(C)Cc1ccc(Cl)c(Cl)c1 as the molecule, how does the inhibition read?
A: Its inhibition is 34.3% (inactive).

Q: For Cc1nn(CC(=O)NCc2ccccn2)c(C)c1[N+](=O)[O-], which inhibition is on record?
A: The inhibition was -12.3% (inactive).

Q: Which inhibition does the source give for CC(C)NC(=O)Nc1ccc2c(c1)C(=O)N([C@H](C)CO)C[C@H](C)[C@@H](CN(C)CC1CCCCC1)OCCCC[C@@H](C)O2 here?
A: The inhibition was 0.663% (inactive).

Q: Which inhibition does the source give for Cc1ccc(-n2c(SCC(=O)Nc3ccccc3F)nnc2-c2ccccc2)cc1C here?
A: Its inhibition is 10.1% (inactive).

Q: With O=C(CSc1nccc(=O)[nH]1)Nc1cccc(Br)c1 as the molecule, how does the inhibition read?
A: The inhibition was -6.51% (inactive).

Q: With C[C@H](CO)N1C[C@H](C)[C@H](CN(C)Cc2ccc(-c3ccccc3)cc2)Oc2ccc(NS(=O)(=O)c3ccccc3)cc2C1=O as the molecule, how does the inhibition read?
A: Its inhibition is 0.813% (inactive).

Q: With C[C@H](CO)N1C[C@H](C)[C@H](CN(C)C(=O)Nc2ccc3c(c2)OCO3)Oc2ccc(NC(=O)Nc3ccccc3)cc2CC1=O as the molecule, how does the inhibition read?
A: Its inhibition is -9.08% (inactive).

Q: Which inhibition does the source give for NC(=S)c1cnn2c(C(F)(F)F)cc(C(F)(F)F)nc12 here?
A: Its inhibition is 6.61% (inactive).

Q: Which inhibition does the source give for C[C@@H]1CN([C@@H](C)CO)C(=O)c2cc(NC(=O)CCN3CCOCC3)ccc2O[C@@H]1CN(C)S(=O)(=O)c1ccccc1 here?
A: The inhibition was -5.16% (inactive).

Q: For COC(=O)c1scc(S(=O)(=O)C(C)(C)C)c1-n1cccc1, which inhibition is on record?
A: Its inhibition is 3.33% (inactive).

Q: For Cc1ccc(S(=O)(=O)N(C)C[C@H]2Oc3c(NS(=O)(=O)c4cccs4)cccc3C(=O)N([C@@H](C)CO)C[C@@H]2C)cc1, which inhibition is on record?
A: Its inhibition is 0.709% (inactive).

Q: For C[C@@H]1CN([C@@H](C)CO)C(=O)c2cc(NC(=O)Nc3ccc(C(F)(F)F)cc3)ccc2O[C@@H]1CN(C)Cc1ccncc1, which inhibition is on record?
A: The inhibition was 0.516% (inactive).

Q: With Cc1ccc(NC(=O)c2cccc(N(C)C)c2)cc1NC(=O)c1ccc(O)cc1 as the molecule, how does the inhibition read?
A: Its inhibition is -40.4% (inactive).

Q: Which inhibition does the source give for COc1ccc(NC(=O)Nc2ccc3c(c2)CC(=O)N([C@@H](C)CO)C[C@H](C)[C@@H](CN(C)Cc2ccc4c(c2)OCO4)O3)cc1 here?
A: The inhibition was -13.4% (inactive).

Q: For COc1cc(CO)cc(Cl)c1OCc1cccc([N+](=O)[O-])c1, which inhibition is on record?
A: Its inhibition is -30.9% (inactive).

Q: For O=C(CSc1nc2c(c(C(F)(F)F)n1)CCCC2)N1c2ccccc2Sc2ccccc21, which inhibition is on record?
A: The inhibition was 11% (inactive).

Q: Which inhibition does the source give for C[C@H](CO)N1C[C@H](C)[C@H](CN(C)CC2CCCCC2)Oc2ccc(NC(=O)C3CCCCC3)cc2C1=O here?
A: The inhibition was -9.78% (inactive).

Q: Which inhibition does the source give for C[C@H]1CN([C@@H](C)CO)C(=O)Cc2cc(NC(=O)C3CC3)ccc2O[C@H]1CN(C)C(=O)Nc1ccc(C(F)(F)F)cc1 here?
A: Its inhibition is -4.89% (inactive).

Q: For C[C@@H]1CN([C@@H](C)CO)C(=O)c2cc(NC(=O)Nc3ccccc3)ccc2O[C@H]1CN(C)C(=O)Nc1ccc(F)cc1, which inhibition is on record?
A: The inhibition was 3.76% (inactive).

Q: With O=C(CSc1nc2ccccc2s1)c1cc2ccccc2oc1=O as the molecule, how does the inhibition read?
A: The inhibition was -18% (inactive).

Q: Which inhibition does the source give for C[C@H]1CN([C@@H](C)CO)C(=O)Cc2cc(NC(=O)Nc3ccc(F)cc3)ccc2O[C@H]1CN(C)C(=O)Nc1ccc(C(F)(F)F)cc1 here?
A: The inhibition was -15.8% (inactive).

Q: Which inhibition does the source give for COc1ccc(S(=O)(=O)Nc2cccc3c2O[C@H](CN(C)C(=O)Nc2cccc4ccccc24)[C@H](C)CN([C@@H](C)CO)C3=O)cc1 here?
A: Its inhibition is 4.99% (inactive).

Q: Which inhibition does the source give for COc1ccc(C)cc1S(=O)(=O)N(C)CC(=O)Nc1ccc(Br)cc1F here?
A: The inhibition was 8.55% (inactive).

Q: Which inhibition does the source give for Cc1cccc(NC(=O)CSc2nc3c(cc2C#N)CCCCC3)c1 here?
A: Its inhibition is 0.0416% (inactive).

Q: For COc1ccc(NC(=O)Nc2ccc3c(c2)CC(=O)N([C@@H](C)CO)C[C@H](C)[C@@H](CN(C)CC2CCCCC2)O3)cc1, which inhibition is on record?
A: The inhibition was -0.386% (inactive).

Q: Which inhibition does the source give for Cc1ccc(C23CC4CC(CC(CN)(C4)C2)C3)cc1C here?
A: The inhibition was 94.1% (active).

Q: For C[C@H](CO)N1C[C@H](C)[C@@H](CN(C)S(=O)(=O)c2cn(C)cn2)Oc2c(NC(=O)C3CC3)cccc2C1=O, which inhibition is on record?
A: The inhibition was -3.68% (inactive).

Q: With C[C@H](CO)N1C[C@H](C)[C@H](CN(C)Cc2ccncc2)Oc2ccc(NS(=O)(=O)c3ccc(F)cc3)cc2CC1=O as the molecule, how does the inhibition read?
A: Its inhibition is -14.1% (inactive).

Q: For C[C@@H]1CN([C@@H](C)CO)C(=O)c2cccc(NC(=O)c3nc4ccccc4s3)c2O[C@@H]1CN(C)Cc1ccc(Cl)c(Cl)c1, which inhibition is on record?
A: The inhibition was 10.3% (inactive).

Q: With COc1ccccc1NC(=O)C1=C(C)Nc2nnnn2C1c1ccccc1OCc1ccccc1 (stereo not drawn) as the molecule, how does the inhibition read?
A: Its inhibition is 41.2% (inactive).

Q: For CNC[C@H]1Oc2ccc(NC(=O)CCC(F)(F)F)cc2C(=O)N([C@@H](C)CO)C[C@H]1C, which inhibition is on record?
A: The inhibition was -6.95% (inactive).

Q: For C=C1C[C@@]23CC[C@@H]4[C@](C)(CO)CCC[C@@]4(C)[C@@H]2CC[C@@H]1C3, which inhibition is on record?
A: Its inhibition is -32.7% (inactive).

Q: Which inhibition does the source give for C[C@@H]1CCCCO[C@H](CN(C)C(=O)NC2CCCCC2)[C@@H](C)CN([C@H](C)CO)C(=O)c2cc(NS(=O)(=O)c3ccc(F)cc3)ccc2O1 here?
A: The inhibition was 0.476% (inactive).

Q: For O=C(NCCN1CCCCC1)Nc1cccc2ccccc12, which inhibition is on record?
A: Its inhibition is 5.31% (inactive).

Q: Which inhibition does the source give for COc1ccc(C)cc1S(=O)(=O)N1CCCC(C(=O)Nc2ccccc2C(F)(F)F)C1 (stereo not drawn) here?
A: Its inhibition is 4.41% (inactive).

Q: For C[C@@H]1CN([C@H](C)CO)C(=O)c2cc(N(C)C)ccc2O[C@@H]1CN(C)S(=O)(=O)c1cn(C)cn1, which inhibition is on record?
A: Its inhibition is 0.48% (inactive).

Q: With COC(=O)c1c(C)c(=O)[nH]c2ccccc12 as the molecule, how does the inhibition read?
A: Its inhibition is 11.2% (inactive).

Q: Which inhibition does the source give for C/C=C(/C)C(=O)O[C@H]1CC(C)(C)C[C@H]2C3=CCC4[C@@]5(C)CC[C@H](O[C@@H]6O[C@H](C(=O)O)[C@@H](O[C@@H]7O[C@H](CO)[C@H](O)[C@H](O)[C@H]7O[C@@H]7O[C@H](CO)[C@@H](O)[C@H](O)[C@H]7O)[C@H](O)[C@H]6O[C@@H]6O[C@@H](C)[C@H](O)[C@@H](O)[C@H]6O)C(C)(C)C5CC[C@@]4(C)[C@]3(C)[C@@H](O)[C@@H](O)[C@@]12CO (stereo partly drawn) here?
A: Its inhibition is 93.6% (active).

Q: Which inhibition does the source give for COc1ccc(C)cc1NC(=O)CSc1nc(SC)ns1 here?
A: Its inhibition is 32.4% (inactive).

Q: With Nc1cc(N)nc(SCC(=O)c2ccc(Br)cc2)n1 as the molecule, how does the inhibition read?
A: Its inhibition is -22.1% (inactive).

Q: With C[C@H]1CN([C@@H](C)CO)C(=O)Cc2cc(NS(C)(=O)=O)ccc2O[C@@H]1CN(C)CC1CC1 as the molecule, how does the inhibition read?
A: The inhibition was -11.8% (inactive).

Q: With COc1ccc(NC(=O)Nc2ccc3c(c2)CC(=O)N([C@@H](C)CO)C[C@@H](C)[C@@H](CN(C)Cc2ccc(C(F)(F)F)cc2)O3)cc1 as the molecule, how does the inhibition read?
A: The inhibition was 40.7% (inactive).

Q: For Cc1noc(C)c1NC(=O)N(C)C[C@@H]1Oc2ccc(NC(=O)C3CC3)cc2C(=O)N([C@H](C)CO)C[C@@H]1C, which inhibition is on record?
A: The inhibition was -4.76% (inactive).

Q: Which inhibition does the source give for CC1=C(C(=O)OCc2ccccc2)OC(N)=C(C#N)C1c1ccc(F)cc1 (stereo not drawn) here?
A: Its inhibition is -8.27% (inactive).

Q: With C[C@@H]1CCCCO[C@@H](CN(C)C(=O)Nc2cccc3ccccc23)[C@@H](C)CN([C@H](C)CO)C(=O)c2cc(NS(C)(=O)=O)ccc2O1 as the molecule, how does the inhibition read?
A: Its inhibition is -18.2% (inactive).

Q: With C[C@@H]1CN([C@H](C)CO)C(=O)Cc2cc(NC(=O)Nc3ccc(C(F)(F)F)cc3)ccc2O[C@H]1CN(C)Cc1ccc(-c2ccccc2)cc1 as the molecule, how does the inhibition read?
A: Its inhibition is -11.6% (inactive).

Q: Which inhibition does the source give for O=C(CCn1nc(-c2ccccc2)c2ccccc2c1=O)Nc1cccc(Br)c1 here?
A: The inhibition was 6.27% (inactive).

Q: Which inhibition does the source give for COc1ccccc1NC(=O)CN(c1ccc(Br)c(C)c1)S(C)(=O)=O here?
A: Its inhibition is -1.36% (inactive).

Q: With Cc1ccc(S(=O)(=O)N(C)C[C@H]2Oc3c(NS(=O)(=O)c4ccc(Cl)cc4)cccc3C(=O)N([C@H](C)CO)C[C@@H]2C)cc1 as the molecule, how does the inhibition read?
A: Its inhibition is 0.159% (inactive).

Q: Which inhibition does the source give for C[C@@H]1CN([C@H](C)CO)C(=O)c2cccc(N(C)C)c2O[C@H]1CN(C)S(=O)(=O)c1cn(C)cn1 here?
A: The inhibition was 8.04% (inactive).

Q: For C[C@H]1CN([C@@H](C)CO)C(=O)c2cc(NC(=O)Cn3cnnn3)ccc2O[C@@H]1CN(C)C(=O)Nc1ccccc1, which inhibition is on record?
A: The inhibition was 5.69% (inactive).
